Experimental data as given in paper PMC5540273 (PLoS ONE, 2017).

How the values were obtained:
Settings in all cases: concentration: 1 μM, replicates: in singlicate; n = 1
PCTK2 = tested on: T1, PCTK2
T1 construct: gene CDK17

PCTK3 = tested on: T2, PCTK3
T2 construct: gene CDK18

PDGFRA = tested on: PDGFRA
PDGFRB = tested on: PDGFRB
PDPK1 = tested on: PDPK1
PFTAIRE2 = tested on: PFTAIRE2
PFTK1 = tested on: T3, PFTK1
T3 construct: gene CDK14

PHKG1 = tested on: PHKG1
PHKG2 = tested on: PHKG2
PIK3C2B = tested on: PIK3C2B
PIK3C2G = tested on: PIK3C2G
PIK3CA = tested on: PIK3CA
PIK3CB = tested on: PIK3CB
PIK3CD = tested on: PIK3CD
PIK3CG = tested on: PIK3CG
PIK4CB = tested on: T4, PIK4CB
T4 construct: gene PI4KB

PIKFYVE = tested on: PIKFYVE
PIM1 = tested on: PIM1
PIM2 = tested on: PIM2
PIM3 = tested on: PIM3
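Further: KINOMEscan kinase panel screen.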

Row | Compound | %Inh (PCTK2) [%] | %Inh (PCTK3) [%] | %Inh (PDGFRA) [%] | %Inh (PDGFRB) [%] | %Inh (PDPK1) [%] | %Inh (PFTAIRE2) [%] | %Inh (PFTK1) [%] | %Inh (PHKG1) [%] | %Inh (PHKG2) [%] | %Inh (PIK3C2B) [%] | %Inh (PIK3C2G) [%] | %Inh (PIK3CA) [%] | %Inh (PIK3CB) [%] | %Inh (PIK3CD) [%] | %Inh (PIK3CG) [%] | %Inh (PIK4CB) [%] | %Inh (PIKFYVE) [%] | %Inh (PIM1) [%] | %Inh (PIM2) [%] | %Inh (PIM3) [%]
1 | COc1ccc(CNC(=O)NC2CCN(c3ccnc(Nc4ccc(F)cc4)n3)CC2)cc1 [GSK1379788] | 0 | 0 | 0 | 35 | 0 | 0 | 13 | 0 | 0 | 0 | 0 | 0 | 0 | 0 | 0 | 0 | 6 | 0 | 0 | 0
2 | COc1cc(Nc2nccc(N3CCC(NC(=O)c4cc5ccccc5s4)C3)n2)cc(OC)c1OC (stereo not shown) [GSK1379760] | 9 | 20 | 0 | 44 | 50 | 7 | 0 | 12 | 0 | 0 | 0 | 0 | 0 | 14 | 0 | 0 | 6 | 16 | 0 | 3
3 | CN(c1ccc(NC(=O)Nc2cc(C(F)(F)F)ccc2F)cc1)c1ccnc(Nc2ccc(S(N)(=O)=O)cc2)n1 [GW809893] | 97.9 | 95.5 | 96.1 | 99.9 | 35 | 96.5 | 97 | 14 | 0 | 29 | 39 | 3 | 0 | 30 | 31 | 0 | 0 | 0 | 0 | 0
4 | COc1ccc(Nc2nccc(NCCNC(=O)c3cc4ccccc4s3)n2)cc1 [GSK1379896] | 0 | 0 | 0 | 15 | 8 | 14 | 18 | 0 | 2 | 0 | 0 | 0 | 32 | 0 | 0 | 0 | 0 | 8 | 0 | 2
5 | Cn1cc(-c2[nH]c3cc(NC(=O)[C@H](N)C4CCCCC4)cc4c3c2C=NNC4=O)cn1 | 0 | 0 | 99.7 | 100 | 75 | 5 | 5 | 65 | 23 | 49 | 0 | 0 | 9 | 6 | 0 | 0 | 1 | 39 | 0 | 46
6 | Cl.Cl.NCC(C(=O)Nc1cc(Br)c(-c2ccnc3[nH]ccc23)s1)c1ccccc1 (stereo not shown) [GSK1269851] | 6 | 0 | 0 | 38 | 0 | 24 | 28 | 49 | 0 | 0 | 0 | 0 | 0 | 0 | 0 | 9 | 0 | 19 | 0 | 0
7 | Clc1ccc(-c2nn3ncccc3c2-c2ccnc(Nc3ccc4c(c3)OCCO4)n2)cc1 [GW829116] | 0 | 0 | 24 | 99.9 | 0 | 0 | 0 | 0 | 0 | 0 | 0 | 0 | 0 | 0 | 0 | 0 | 25 | 13 | 6 | 0
8 | COc1cc(Nc2ncc3c(C)nc(-c4cc5ccccc5[nH]4)n3n2)cc(OC)c1OC [GW869516] | 32 | 6 | 0 | 29 | 0 | 0 | 4 | 27 | 0 | 0 | 0 | 0 | 0 | 0 | 30 | 0 | 0 | 4 | 0 | 0
9 | CCCCc1nn2ncccc2c1-c1ccnc(Nc2ccc(N3CCN(C)CC3)cc2)n1 [GW684941] | 37 | 16 | 98.8 | 100 | 0 | 0 | 0 | 20 | 4 | 66 | 0 | 0 | 0 | 41 | 0 | 74 | 51 | 0 | 0 | 0
10 | Cc1ccc(F)c(C(=O)Nc2cccc(-c3nn4ccccc4c3-c3ccnc(Nc4cccc(F)c4)n3)c2)c1F [GSK361061] | 0 | 16 | 6 | 99.7 | 11 | 18 | 11 | 14 | 6 | 0 | 0 | 0 | 0 | 0 | 0 | 0 | 0 | 24 | 0 | 7
11 | Cc1cccc(Nc2nc(N[C@H]3CCNC3)ncc2C(N)=O)c1.Cl [GSK2197149] | 7 | 34 | 58 | 89 | 7 | 7 | 15 | 66 | 68 | 0 | 0 | 0 | 0 | 0 | 0 | 8 | 0 | 28 | 68 | 76
12 | Cl.NC(=O)c1cccc(Nc2nccc(Nc3ccc(Oc4c(Cl)cccc4Cl)c(Cl)c3)n2)c1 [GW659009] | 0 | 0 | 0 | 36 | 0 | 15 | 0 | 0 | 0 | 0 | 0 | 0 | 0 | 4 | 0 | 0 | 0 | 13 | 0 | 4
13 | O=C(Nc1cccc(-c2nn3ncccc3c2-c2ccnc(Nc3ccccc3)n2)c1)c1c(F)cccc1F [GSK198271] | 0 | 17 | 65 | 100 | 0 | 23 | 0 | 0 | 0 | 0 | 0 | 0 | 0 | 0 | 0 | 6 | 0 | 16 | 0 | 5
14 | COC(=O)Nc1nc2ccc(Oc3ccc(NC(=O)Nc4cc(C(F)(F)F)ccc4F)cc3)cc2n1C.Cl [GW692089] | 0 | 12 | 78 | 100 | 0 | 6 | 4 | 0 | 0 | 0 | 4 | 0 | 0 | 0 | 0 | 0 | 6 | 0 | 24 | 0
15 | COc1cccc(NC(=O)NC2CCN(c3ccnc(Nc4cc(OC)c(OC)c(OC)c4)n3)C2)c1 (stereo not shown) [GSK1379763] | 25 | 21 | 28 | 83 | 0 | 9 | 5 | 0 | 0 | 0 | 0 | 0 | 0 | 51 | 8 | 78 | 0 | 0 | 0 | 0
16 | Cc1ccc(S(=O)(=O)Nc2ccc(Nc3nccc(Nc4cccc5[nH]ncc45)n3)cc2)cc1 [GSK581271] | 0 | 12 | 0 | 73 | 0 | 12 | 10 | 0 | 0 | 0 | 0 | 0 | 0 | 0 | 5 | 77 | 0 | 11 | 0 | 0
17 | c1ccc(-c2cnc3nccnn23)cc1 [AH20685] | 0 | 15 | 0 | 23 | 0 | 0 | 0 | 40 | 0 | 0 | 0 | 0 | 0 | 0 | 0 | 0 | 0 | 0 | 0 | 9
